± gives the standard deviation of the averaged measurements.
Columns and labels:
Experiment in all cases: relative enzymatic activity vs untreated control (fraction); higher = less inhibition
Conditions in all cases: 100 µM; incubation time: 2 h at 37 C
DNA gyrase = tested on: DNA gyrase
Procedure: (§1)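 In vitro enzymatic inhibition assays (ProFoldin kits) for 12 purified essential E. coli enzymes or complexes, each treated with 218 active antibacterial compounds at 100 µM for 2 h at 37°C. Read-outs were fluorescence or absorbance (phosphate detection, dye binding), converted to activity via standard curves and expressed relative to untreated DMSO controls.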

DNA helicase = DNA helicase (UniProt P0ACB1)
Procedure: as §1

DNA ligase = DNA ligase (UniProt B1XA82)
Procedure: as §1

DNA polymerase = DNA polymerase (UniProt P10443)
Procedure: as §1

DNA primase = DNA primase (UniProt P0ABS7)
Procedure: as §1

GlmU = GlmU (UniProt A7ZTU1)
Procedure: as §1

Guanlyate kinase = Guanlyate kinase (UniProt Q0TBG1)
Procedure: as §1

MurA = MurA (UniProt Q3YX52)
Procedure: as §1

MurD = biological target: T1, MurD (UniProt P14900)
T1 sequence (whole entry): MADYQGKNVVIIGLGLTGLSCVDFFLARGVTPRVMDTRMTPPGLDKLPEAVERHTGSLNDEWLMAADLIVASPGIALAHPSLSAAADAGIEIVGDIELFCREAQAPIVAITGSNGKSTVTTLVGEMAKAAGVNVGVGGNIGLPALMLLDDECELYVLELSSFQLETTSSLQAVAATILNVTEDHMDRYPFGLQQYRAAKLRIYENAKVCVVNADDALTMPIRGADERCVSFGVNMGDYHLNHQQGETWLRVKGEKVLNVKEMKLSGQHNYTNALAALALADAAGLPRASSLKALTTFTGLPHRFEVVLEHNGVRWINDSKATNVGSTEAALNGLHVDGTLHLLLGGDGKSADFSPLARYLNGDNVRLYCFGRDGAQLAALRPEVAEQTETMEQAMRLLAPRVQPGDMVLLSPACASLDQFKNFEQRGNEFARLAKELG
Procedure: as §1

MurF = biological target: T2, MurF (UniProt P11880)
T2 sequence (whole entry): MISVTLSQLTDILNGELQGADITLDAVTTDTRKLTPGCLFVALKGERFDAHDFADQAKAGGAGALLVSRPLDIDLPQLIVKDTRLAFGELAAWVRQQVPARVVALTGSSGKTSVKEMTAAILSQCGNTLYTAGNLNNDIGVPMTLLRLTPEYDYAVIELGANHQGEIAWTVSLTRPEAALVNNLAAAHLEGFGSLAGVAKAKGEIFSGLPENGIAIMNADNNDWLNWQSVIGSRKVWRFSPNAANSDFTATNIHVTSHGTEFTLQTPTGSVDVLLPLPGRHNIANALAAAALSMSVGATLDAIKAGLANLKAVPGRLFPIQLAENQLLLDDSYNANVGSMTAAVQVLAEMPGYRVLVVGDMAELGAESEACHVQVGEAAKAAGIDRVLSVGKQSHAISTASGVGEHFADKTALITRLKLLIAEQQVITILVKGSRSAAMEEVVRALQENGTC
Procedure: as §1

RNA polymerase = tested on: RNA polymerase
Procedure: as §1

Sequence of Guanlyate kinase (Q0TBG1 whole entry): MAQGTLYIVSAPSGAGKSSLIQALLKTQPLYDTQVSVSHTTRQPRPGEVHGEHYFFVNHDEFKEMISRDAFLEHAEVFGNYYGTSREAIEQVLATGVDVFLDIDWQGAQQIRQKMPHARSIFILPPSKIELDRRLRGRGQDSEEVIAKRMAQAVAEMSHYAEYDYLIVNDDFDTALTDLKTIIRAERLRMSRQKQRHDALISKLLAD
Sequence of MurA (Q3YX52 whole entry): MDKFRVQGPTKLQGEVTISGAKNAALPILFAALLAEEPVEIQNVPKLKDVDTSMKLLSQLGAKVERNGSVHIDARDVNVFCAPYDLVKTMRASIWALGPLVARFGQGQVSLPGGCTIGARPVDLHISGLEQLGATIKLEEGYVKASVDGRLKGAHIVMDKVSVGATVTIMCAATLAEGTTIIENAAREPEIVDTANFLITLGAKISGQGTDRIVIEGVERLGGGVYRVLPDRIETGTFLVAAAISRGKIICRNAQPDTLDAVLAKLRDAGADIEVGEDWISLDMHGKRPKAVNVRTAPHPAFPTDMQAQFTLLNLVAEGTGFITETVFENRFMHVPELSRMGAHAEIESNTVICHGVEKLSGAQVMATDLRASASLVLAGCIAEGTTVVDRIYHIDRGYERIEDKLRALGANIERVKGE
Sequence of DNA primase (P0ABS7 whole entry): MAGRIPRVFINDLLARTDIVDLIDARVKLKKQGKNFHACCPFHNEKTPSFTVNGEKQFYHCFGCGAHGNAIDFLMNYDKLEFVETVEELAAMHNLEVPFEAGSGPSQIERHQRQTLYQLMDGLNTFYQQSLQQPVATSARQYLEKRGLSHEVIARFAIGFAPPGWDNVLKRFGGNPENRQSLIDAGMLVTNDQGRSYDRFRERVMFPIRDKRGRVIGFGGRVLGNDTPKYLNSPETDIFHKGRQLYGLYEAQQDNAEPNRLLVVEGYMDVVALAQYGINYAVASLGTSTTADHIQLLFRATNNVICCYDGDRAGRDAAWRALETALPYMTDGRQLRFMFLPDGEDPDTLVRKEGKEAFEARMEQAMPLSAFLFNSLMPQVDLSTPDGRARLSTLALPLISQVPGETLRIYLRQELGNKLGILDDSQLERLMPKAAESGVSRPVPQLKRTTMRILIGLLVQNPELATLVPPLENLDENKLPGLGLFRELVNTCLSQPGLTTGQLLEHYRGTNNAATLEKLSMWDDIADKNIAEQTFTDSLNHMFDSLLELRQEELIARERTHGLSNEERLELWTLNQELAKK
Sequence of DNA polymerase (P10443 whole entry): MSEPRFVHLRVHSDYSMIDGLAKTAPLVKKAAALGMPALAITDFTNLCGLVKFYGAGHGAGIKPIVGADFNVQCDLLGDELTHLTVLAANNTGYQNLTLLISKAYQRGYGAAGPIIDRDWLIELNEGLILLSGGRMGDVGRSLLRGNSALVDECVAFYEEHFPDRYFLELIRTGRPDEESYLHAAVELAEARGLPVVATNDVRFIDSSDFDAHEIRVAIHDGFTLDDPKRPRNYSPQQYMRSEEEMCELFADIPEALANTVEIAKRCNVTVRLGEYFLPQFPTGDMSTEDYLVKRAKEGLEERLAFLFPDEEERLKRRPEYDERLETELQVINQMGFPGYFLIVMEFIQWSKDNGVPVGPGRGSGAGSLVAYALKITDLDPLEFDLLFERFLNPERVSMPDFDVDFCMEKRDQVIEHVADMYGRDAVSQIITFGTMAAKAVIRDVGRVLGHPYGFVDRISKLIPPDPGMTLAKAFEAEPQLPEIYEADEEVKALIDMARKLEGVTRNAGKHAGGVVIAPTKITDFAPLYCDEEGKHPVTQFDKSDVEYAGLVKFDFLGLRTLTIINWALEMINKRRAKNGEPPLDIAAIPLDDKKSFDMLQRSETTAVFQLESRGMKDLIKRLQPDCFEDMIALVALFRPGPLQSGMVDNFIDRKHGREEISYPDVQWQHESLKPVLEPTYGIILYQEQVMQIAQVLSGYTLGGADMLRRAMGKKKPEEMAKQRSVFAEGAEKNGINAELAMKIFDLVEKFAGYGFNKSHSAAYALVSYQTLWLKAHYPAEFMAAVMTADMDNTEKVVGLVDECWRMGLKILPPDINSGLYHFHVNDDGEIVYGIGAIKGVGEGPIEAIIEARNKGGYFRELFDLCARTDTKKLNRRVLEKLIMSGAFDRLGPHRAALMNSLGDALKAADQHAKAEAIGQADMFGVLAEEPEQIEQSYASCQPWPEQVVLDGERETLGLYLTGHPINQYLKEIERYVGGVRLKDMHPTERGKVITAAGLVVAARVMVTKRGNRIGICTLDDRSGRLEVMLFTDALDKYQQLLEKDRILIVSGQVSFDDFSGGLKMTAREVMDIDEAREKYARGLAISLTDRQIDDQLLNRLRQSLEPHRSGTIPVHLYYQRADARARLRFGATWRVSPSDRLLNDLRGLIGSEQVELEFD
Sequence of DNA ligase (B1XA82 whole entry): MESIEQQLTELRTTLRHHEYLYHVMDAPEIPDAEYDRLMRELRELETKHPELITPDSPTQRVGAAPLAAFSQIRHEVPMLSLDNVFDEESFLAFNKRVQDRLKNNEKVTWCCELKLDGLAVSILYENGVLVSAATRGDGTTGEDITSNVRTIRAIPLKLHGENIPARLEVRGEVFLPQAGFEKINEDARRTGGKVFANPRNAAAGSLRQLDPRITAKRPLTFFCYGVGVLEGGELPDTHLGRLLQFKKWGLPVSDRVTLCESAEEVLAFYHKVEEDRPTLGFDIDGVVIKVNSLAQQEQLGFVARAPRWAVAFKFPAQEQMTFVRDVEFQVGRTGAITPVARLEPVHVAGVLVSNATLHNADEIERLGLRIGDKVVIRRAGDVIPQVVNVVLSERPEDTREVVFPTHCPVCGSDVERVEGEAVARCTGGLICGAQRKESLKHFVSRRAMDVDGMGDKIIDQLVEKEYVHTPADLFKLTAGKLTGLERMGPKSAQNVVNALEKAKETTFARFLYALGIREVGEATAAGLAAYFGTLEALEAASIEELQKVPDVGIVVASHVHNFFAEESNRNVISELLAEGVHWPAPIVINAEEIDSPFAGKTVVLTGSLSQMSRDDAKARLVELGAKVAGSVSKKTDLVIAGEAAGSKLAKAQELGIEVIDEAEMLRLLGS
Sequence of GlmU (A7ZTU1 whole entry, looked up): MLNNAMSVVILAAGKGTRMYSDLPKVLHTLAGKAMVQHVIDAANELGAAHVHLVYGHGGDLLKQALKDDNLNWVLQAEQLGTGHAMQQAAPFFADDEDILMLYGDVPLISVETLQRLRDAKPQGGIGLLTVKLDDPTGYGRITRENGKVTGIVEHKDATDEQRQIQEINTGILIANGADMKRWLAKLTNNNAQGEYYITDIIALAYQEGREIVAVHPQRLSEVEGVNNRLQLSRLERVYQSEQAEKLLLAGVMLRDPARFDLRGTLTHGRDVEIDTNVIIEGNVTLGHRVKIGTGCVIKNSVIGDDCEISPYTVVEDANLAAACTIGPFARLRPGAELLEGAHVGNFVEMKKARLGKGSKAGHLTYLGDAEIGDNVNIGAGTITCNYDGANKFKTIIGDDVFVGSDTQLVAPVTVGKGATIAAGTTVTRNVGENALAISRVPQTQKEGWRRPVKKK
Sequence of DNA helicase (P0ACB1 whole entry): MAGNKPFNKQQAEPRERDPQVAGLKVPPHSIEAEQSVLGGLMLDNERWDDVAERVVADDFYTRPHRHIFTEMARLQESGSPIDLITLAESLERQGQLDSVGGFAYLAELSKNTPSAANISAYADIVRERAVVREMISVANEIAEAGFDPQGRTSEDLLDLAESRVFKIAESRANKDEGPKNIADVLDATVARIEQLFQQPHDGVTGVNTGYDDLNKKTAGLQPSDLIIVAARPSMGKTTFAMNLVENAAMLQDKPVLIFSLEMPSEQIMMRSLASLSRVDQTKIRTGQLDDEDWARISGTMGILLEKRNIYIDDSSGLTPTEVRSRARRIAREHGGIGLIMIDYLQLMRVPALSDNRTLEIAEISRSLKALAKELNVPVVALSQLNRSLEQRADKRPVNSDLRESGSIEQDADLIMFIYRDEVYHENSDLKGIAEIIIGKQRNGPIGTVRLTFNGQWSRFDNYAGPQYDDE

| Compound | relative enzymatic activity (DNA gyrase) | relative enzymatic activity (DNA helicase) | relative enzymatic activity (DNA ligase) | relative enzymatic activity (DNA polymerase) | relative enzymatic activity (DNA primase) | relative enzymatic activity (GlmU) | relative enzymatic activity (Guanlyate kinase) | relative enzymatic activity (MurA) | relative enzymatic activity (MurD) | relative enzymatic activity (MurF) | relative enzymatic activity (RNA polymerase) |
| --- | --- | --- | --- | --- | --- | --- | --- | --- | --- | --- | --- |
| CO[C@@]12[C@@H]3N[C@@H]3CN1C1=C(C(=O)C(N)=C(C)C1=O)[C@@H]2COC(N)=O | 1.25 ± 0.4 | 0.689 ± 0.37 | 0.844 ± 0.031 | 1.17 ± 0.19 | 0.837 ± 0.014 | 0.979 ± 0.0078 | 0.861 ± 0.01 | 0.431 ± 0.072 | 0.615 ± 0.42 | 0.942 ± 0.24 | 0.82 ± 0.035 |
| NC[C@H]1OB(O)c2c(OCCCO)cccc21 | 0.84 ± 0.32 | 0.308 ± 0.43 | 0.887 ± 0.13 | 1.08 ± 0.082 | 0.8235 ± 0.0023 | 0.922 ± 0.11 | 0.991 ± 0.1 | 0.709 ± 0.16 | 0.564 ± 0.35 | 1.17 ± 0.024 | 0.871 ± 0.073 |
| CON=C(C(=O)NC1C(=O)N2C(C(=O)[O-])=C(COC(C)=O)CSC12)c1csc(N)n1.[Na+] (configuration not stated) | 0.696 ± 0.52 | 0.4103 ± 0.0017 | 0.569 ± 0.58 | 1.11 ± 0.28 | 0.68 ± 0.16 | 0.914 ± 0.13 | 1.04 ± 0.053 | 0.0697 ± 0.016 | 0.575 ± 0.37 | 0.939 ± 0.19 | 0.608 ± 0.48 |
| CC(NCCCc1cccc(C(F)(F)F)c1)c1cccc2ccccc12.Cl (configuration not stated) | 1.09 ± 0.12 | 0.434 ± 0.07 | 1.1 ± 0.31 | 1.18 ± 0.25 | 0.676 ± 0.16 | 1.08 ± 0.17 | 1.01 ± 0.032 | 0.749 ± 0.32 | 0.58 ± 0.37 | 0.953 ± 0.19 | 0.817 ± 0.077 |
| Cc1cn(C2CC(N=[N+]=[N-])C(CO)O2)c(=O)[nH]c1=O (configuration not stated) | 0.801 ± 0.34 | 0.472 ± 0.1 | 1.38 ± 0.076 | 1.3 ± 0.36 | 0.692 ± 0.18 | 1.002 ± 0.0012 | 0.865 ± 0.097 | 0.77 ± 0.043 | 0.573 ± 0.35 | 0.97 ± 0.2 | 0.887 ± 0.0091 |
| C=C1c2cccc(O)c2C(=O)C2=C(O)C3(O)C(=O)C(C(N)=O)=C(O)C(N(C)C)C3C(O)C12.Cl (configuration not stated) | 0.0714 ± 0.1 | 0.143 ± 0.031 | 0.963 ± 0.19 | 0.187 ± 0.022 | 0.399 ± 0.077 | 1 ± 0.011 | 0.376 ± 0.018 | 0.0701 ± 0.026 | 0.62 ± 0.43 | 0.937 ± 0.28 | 0.052 ± 0.025 |
| CC(O)C1C(=O)N2C(C(=O)O)=C(SC3CNC(C(=O)N(C)C)C3)C(C)C12 (configuration not stated) | 0.734 ± 0.42 | 0.994 ± 0.1 | 1.45 ± 0.021 | 1.26 ± 0.3 | 0.719 ± 0.22 | 1.04 ± 0.19 | 0.973 ± 0.11 | 0.501 ± 0.29 | 0.487 ± 0.33 | 0.584 ± 0.82 | 1.09 ± 0.28 |
| N[C@@H]1CC[C@@H](c2ccc(Cl)c(Cl)c2)c2ccccc21 | 0.381 ± 0.18 | 0.0688 ± 0.0028 | 0.842 ± 0.083 | 0.507 ± 0.72 | 0.749 ± 0.027 | 0.646 ± 0.059 | 0.924 ± 0.13 | 0.622 ± 0.57 | 0.378 ± 0.23 | 1.02 ± 0.22 | 0.905 ± 0.019 |
| CCCCCCCCCCCCCCCC[N+](C)(C)C | 0.633 ± 0.67 | 0.0316 ± 0.02 | 0.457 ± 0.13 | 0.0628 ± 0.012 | 0.384 ± 0.054 | 0.198 ± 0.0053 | 0.644 ± 0.077 | 0.0456 ± 0.013 | 0.173 ± 0.085 | 0.106 ± 0.034 | 0.223 ± 0.0051 |
| NC(=O)[C@@H]1CC[C@@H]2CN1C(=O)N2OS(=O)(=O)O | 0.771 ± 0.26 | 0.552 ± 0.18 | 0.834 ± 0.21 | 0.501 ± 0.71 | 0.803 ± 0.037 | 0.998 ± 0.01 | 0.947 ± 0.072 | 0.699 ± 0.17 | 0.604 ± 0.42 | 0.976 ± 0.22 | 0.809 ± 0.13 |
| CCn1cc(C(=O)O)c(=O)c2cc(F)c(N3CCN(C)CC3)cc21.CS(=O)(=O)O | 0.0308 ± 0.043 | 0.573 ± 0.14 | 1.16 ± 0.29 | 1.27 ± 0.33 | 0.843 ± 0.025 | 0.944 ± 0.037 | 0.919 ± 0.11 | 0.696 ± 0.11 | 0.589 ± 0.41 | 1.109 ± 0.0024 | 0.862 ± 0.089 |
| NCC1OC(OC2C(N)CC(N)C(OC3OC(CO)C(O)C(N)C3O)C2O)C(N)C(O)C1O.O=S(=O)(O)O (configuration not stated) | 0.685 ± 0.063 | 0.381 ± 0.53 | 0.834 ± 0.15 | 0.924 ± 0.43 | 0.539 ± 0.052 | 0.956 ± 0.069 | 0.589 ± 0.046 | 0.257 ± 0.04 | 0.647 ± 0.44 | 0.958 ± 0.17 | 0.537 ± 0.016 |
| CC1(C)S[C@@H]2[C@H](NC(=O)[C@H](NC(=O)N3CCNC3=O)c3ccccc3)C(=O)N2[C@H]1C(=O)O | 0.794 ± 0.35 | 0.76 ± 0.44 | 0.934 ± 0.038 | 1.06 ± 0.04 | 0.864 ± 0.024 | 0.998 ± 0.033 | 0.935 ± 0.03 | 0.579 ± 0.11 | 0.583 ± 0.4 | 0.954 ± 0.23 | 0.869 ± 0.089 |
| Cc1cc(C(C)(C)CC(C)(C)C)ccc1OCCOCC[N+](C)(C)Cc1ccccc1.[Cl-] | 0.0681 ± 0.096 | 0.0148 ± 0.0016 | 1.09 ± 0.19 | 0.247 ± 0.011 | 0.55 ± 0.034 | 0.409 ± 0.4 | 0.428 ± 0.034 | 0.0365 ± 0.0028 | 0.0983 ± 0.021 | 0.477 ± 0.33 | 0.664 ± 0.036 |
| COC(=O)N/N=C/c1ccc([N+](=O)[O-])o1 | 0.742 ± 0.39 | 0.508 ± 0.072 | 0.9684 ± 0.0075 | 0.516 ± 0.72 | 0.841 ± 0.017 | 1.02 ± 0.019 | 0.942 ± 0.11 | 0.255 ± 0.17 | 0.636 ± 0.45 | 0.961 ± 0.21 | 0.918 ± 0.14 |
| O=C1CN(N=Cc2ccc([N+](=O)[O-])o2)C(=O)N1 | 1.07 ± 0.045 | 0.467 ± 0.062 | 1.42 ± 0.59 | 1.32 ± 0.47 | 0.655 ± 0.11 | 0.964 ± 0.044 | 0.855 ± 0.027 | 0.649 ± 0.061 | 0.593 ± 0.41 | 0.96 ± 0.23 | 0.815 ± 0.028 |
| Cc1cc(=O)c(C(=O)N[C@@H](C(=O)N[C@@H]2C(=O)N3C(C(=O)O)=C(CSc4nnnn4C)CS[C@H]23)c2ccc(O)cc2)c[nH]1 | 0.759 ± 0.035 | 0.278 ± 0.28 | 0.862 ± 0.016 | 1.08 ± 0.15 | 0.766 ± 0.023 | 0.919 ± 0.03 | 0.946 ± 0.015 | 0.116 ± 0.018 | 0.634 ± 0.44 | 0.92 ± 0.2 | 0.505 ± 0.5 |

From the supplement of paper PMC9446081
